VDR inh: inhibitors of human vitamin D receptor. AID 504847. P11473. 0.93% of 400,000 active. VDR-SRC2-3 peptide fluorescence polarization, 2 h. Potency, µM, without a hit: max response, negative = inhibition, actives largely listed as inhibitors; also: % is scaled to controls: 0 for no effect and ±100 for the full control effect
Target sequence (P11473 whole entry, looked up): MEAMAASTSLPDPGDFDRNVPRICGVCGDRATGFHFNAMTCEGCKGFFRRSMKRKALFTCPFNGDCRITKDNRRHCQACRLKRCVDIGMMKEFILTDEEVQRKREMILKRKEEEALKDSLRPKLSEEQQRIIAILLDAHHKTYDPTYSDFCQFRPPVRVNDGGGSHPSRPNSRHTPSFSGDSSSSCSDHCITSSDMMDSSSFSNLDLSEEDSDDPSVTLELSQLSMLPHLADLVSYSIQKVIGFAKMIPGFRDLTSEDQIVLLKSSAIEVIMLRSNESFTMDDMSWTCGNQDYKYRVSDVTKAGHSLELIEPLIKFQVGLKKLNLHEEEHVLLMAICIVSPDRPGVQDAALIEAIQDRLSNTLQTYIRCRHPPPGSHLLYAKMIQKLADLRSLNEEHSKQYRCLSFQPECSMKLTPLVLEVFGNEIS
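Reagent solutions, kept cold and dark, are dispensed first; compounds are then pinned in at 23 nl, plates briefly spun, and incubated 2 h at ambient temperature. Inhibition of VDR–SRC2-3 peptide binding is read by fluorescence polarization.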
G9a block: inhibitors of human histone lysine methyltransferase G9a; Q96KQ7; G9a H3K9 monomethylation, AlphaScreen, 2 h; Potency, µM (series often up to 102 µM), without a hit: top-dose activity, negative = inhibition, usual class: inhibitors; 8.8% of 350,000 active; also: % is scaled to controls: 0 for no effect and ±100 for the full control effect; nearly all actives have a fitted effect of over 75% in size
Target sequence (Q96KQ7 913-1193 limits assumed): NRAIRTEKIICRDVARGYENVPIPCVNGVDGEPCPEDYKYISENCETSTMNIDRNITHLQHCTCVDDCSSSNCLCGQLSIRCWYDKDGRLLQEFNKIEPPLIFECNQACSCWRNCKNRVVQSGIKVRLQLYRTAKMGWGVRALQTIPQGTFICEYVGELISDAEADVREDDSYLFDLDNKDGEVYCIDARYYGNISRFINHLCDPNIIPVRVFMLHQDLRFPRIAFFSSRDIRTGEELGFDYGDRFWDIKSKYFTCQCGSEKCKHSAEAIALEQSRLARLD
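Quantitative HTS format: methyltransferase activity on a biotin-tagged H3K9 peptide is measured by AlphaScreen, using a rabbit anti-monomethyl-H3K9 antibody with streptavidin donor and anti-IgG acceptor beads. Final levels are 20 nM enzyme, 500 nM peptide, 20 uM SAM; 2 h RT.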
Sfp PPTase inh: Sfp phosphopantetheinyl transferase inhibition; Biochemical Sfp PPTase activity, qHTS; Potency, µM, inactives show largest response in the series, negative = inhibition, actives largely listed as inhibitors; Q9F4F7; 3.5% of 310,000 active; AID 1490;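 also: the enzyme is Sfp with the accession as filed and its product quenches rhodamine fluorescence; 0% = enzyme reaction without inhibitor and -100% = no enzyme wells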
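Buffer: 50 mM Hepes-Na pH 7.6, 10 mM MgCl2, 0.01% Nonidet P-40, 0.01% BSA. Enzyme 15 nM, pre-exposed to compound 15 min; substrates then added and fluorescence change tracked over 30 min.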
ALOX12 inh: blocks human arachidonate 12S-lipoxygenase; AID 1671190; purified 12hLO, xylenol orange hydroperoxide absorbance; Potency, µM (highest dose often 108 µM), for inactives: at the top dose activity change, negative = inhibition, actives largely listed as inhibitors; P18054; 1.1% of 580,000 active; also: % is scaled to controls: 0 for no effect and ±100 for the full control effect
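Hydroperoxide product was detected by ferrous iron/xylenol orange as the 573 to 405 nm absorbance ratio. Arachidonic acid at 40 uM (final) was turned over for 30 min at room temperature by 150 nM human 12hLO, pH 7.0 Hepes buffer, after 15 min compound preincubation.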
GRP78 ERSR act: ER stress response induction in glioma; 0.02% of 420,000 active; U87-MG GRP78 promoter luciferase reporter, 16 h; Potency, µM, inactives show at the top dose activation, hits mostly activators; also: series mostly up to about 76 µM; % of control where 0% means no effect; nearly all actives have a fitted effect of over 35% in size
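ERSR induction read as luciferase luminescence (Bright-Glo, 10 min at room temperature) in stably transfected human U87-MG glioma cells exposed to compounds for 16 h, using GRP78 as sensor.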
* = called active by the depositor; ? = inconclusive; nt = not tested or not shown; ! = not active in a repeat; [ ] = dose if it differs, or a comment. This excerpt belongs to a sample that is enriched for hits. Calls follow the shape of the dose curve; as a rule, active = well fitted curve in the direction sought with a large enough effect; inconclusive = small, poorly fitted or top-dose-only effect, or another doubt; inactive = no such curve, though single readings can be large; an effect the other way counts as inactive or inconclusive. Potency is read from the fitted curve at half-maximal effect.

SMILES	VDR inh	G9a block	Sfp PPTase inh	ALOX12 inh	GRP78 ERSR act
CNC[C@H](Cc1ccccc1)NC[C@@H](Cc1cccc2ccccc12)NCCc1ccc(C)cc1	14%	?	50µM*	?	-10%
CC(=O)N1c2ccc(S(=O)(=O)NCCC(=O)N(C)Cc3ccco3)cc2CC1C (configuration not stated)	nt	nt	nt	-14%	nt
CC(C)C(=O)N(c1cc2sc(=O)oc2c2ccccc12)S(=O)(=O)c1cccs1	35µM*	1.8µM*	10µM*	?	3%
COc1cc(OC)c(OC)cc1/C=N/n1c(COc2ccccc2)n[nH]c1=S	-24%	?	45µM*	?	3%
COc1ccc(CN2CCC3(CC(Cc4ccccc4)=NO3)C2)cc1 (configuration not stated)	nt	nt	nt	56%	nt
C/C=C/C(=O)OCc1nc2c(c(=O)[nH]c(=O)n2CCCC)n1C	nt	nt	nt	15%	nt
Cc1ccc(N2C(=O)C3C4C=CC(CNC(=S)Nc5ccc(F)cc5)(O4)C3C2=O)cc1 (configuration not stated)	-24%	7.9µM*	14µM*	?	0%
NC(=O)CC(NC(=O)c1ccccc1)c1ccc(NCCN2CCOCC2)c([N+](=O)[O-])c1 (configuration not stated)	-7%	71µM*	16%	-29%	1%
N=c1n(CCN2CCCCC2)c2ccccc2n1CC(=O)c1ccc(Cl)c(Cl)c1	-5%	nt	35µM*	2%	2%
CCCCOc1ccccc1NC(=O)C=C(C)C	0%	-6%[12.7 µM]	5%	1%	-2%
CCOC(=O)c1cc2occc2n1Cc1c(F)cccc1Cl	12%	?	-18%	0%	-6%
Cc1cc(/C=C(/C#N)c2nc3ccccc3[nH]2)c(C)n1-c1cccc([N+](=O)[O-])c1	-1%	11µM*	5%	-16%	-2%
CC1CCN(CC(=O)c2cccs2)CC1	1%	?	8%	0%	-1%
COc1ccc(C2(C(=O)N3CCCC(c4nc(CCOCC5CC5)no4)C3)CC2)cc1 (configuration not stated)	nt	nt	nt	46%	nt
COc1cc(C(=O)NC(=S)Nc2ccccc2[N+](=O)[O-])cc(OC)c1OC	-20%	?	79µM*	?	?
Cc1cc(NC(=O)CN2CC3CC(C2)c2cccc(=O)n2C3)nc2c1c(=O)oc1ccccc12 (configuration not stated)	nt	35µM*	-2%	nt	nt
C1CNC(CN2CCOCC2)C1 (configuration not stated)	nt	nt	nt	8.9µM*	nt
CCCCCn1nc(C(=O)NC2(C)CCS(=O)(=O)C2)c2ccccc2c1=O (configuration not stated)	nt	nt	nt	17%	nt
CCCCC(=O)Nc1ccc2c(c1)nc1n2CCN(CCOC)C1	5%	32µM*	10%	126%	1%
COc1ccc2cc(COC(=O)c3nn(C)c(=O)c4ccccc34)ccc2c1	nt	nt	nt	-37%	nt
Cn1c(N2CCN(c3ccccn3)CC2)nc2c1c(=O)n(Cc1ccc(Cl)cc1)c(=O)n2C	13%	40µM*	-6%	0%	-2%
O=C(CN1CCN(C(=O)c2cc(-c3ccccc3)nc3ccccc23)CC1)NC1CC1	nt	nt	nt	66%	nt
O=C(CNC(=O)C1CCCCC1)Nc1cc(Cl)ccc1Cl	15%	1%[59 µM]	18%	?	-4%
COc1ccc(C(=O)N/C(=C/c2ccco2)C(=O)N2CCCCCC2)cc1	-1%	35µM*	89µM*	?	-4%
CNS(=O)(=O)c1ccc(Oc2ccc3c(C(C)C)cc(=O)oc3c2)c([N+](=O)[O-])c1	nt	nt	nt	1%	nt
SMILES	VDR inh	G9a block	Sfp PPTase inh	ALOX12 inh	GRP78 ERSR act
CSc1ccccc1NC(=O)CN(C)Cc1c(O)ccc2ccccc12	?	2.2µM*	-6%	5µM*	0%
O=C(Nc1ncn(Cc2cccc(F)c2)n1)c1cc(S(=O)(=O)N2CCCC2)c(Cl)cc1Cl	nt	nt	nt	9%	nt
Clc1cccc(-c2ccc(CNCc3ccccn3)o2)c1	5%	20µM*	79µM*	-3%	3%
Cc1ccc2cc(CN(Cc3ccco3)C(=O)c3cccs3)c(=O)[nH]c2c1	-20%	13%[12.7 µM]	25µM*	-28%	-1%
CC1CCc2sc(NC(=S)NC(=O)c3ccccc3)c(C#N)c2C1 (configuration not stated)	?	35µM*	?	?	1%
CCN1CCN(C(C)C(=O)Nc2c(C)n(C)n(-c3ccccc3)c2=O)CC1 (configuration not stated)	3%	11µM*	?	?	-4%
CC1=C(C(=O)OCc2ccccc2)C(c2ccc(Cl)cc2Cl)NC(=O)N1CCCCCC(=O)O (configuration not stated)	-11%	?	-18%	nt	1%
CCOc1ccc(N(C)Cc2cc(=O)oc3ccc(OCC)cc23)cc1	-17%	10µM*	1%	13%	1%
CC(C)CN(CC(=O)NC(C)(C#N)C1CC1)C1CC1 (configuration not stated)	nt	nt	nt	2%	nt
Cc1ccccc1-n1c(C)c(C)c2c1ncn1nc(-c3cccnc3)nc21	nt	nt	nt	14%	nt
COc1ccc(N(CC(=O)NCc2ccco2)S(=O)(=O)c2ccc(C)cc2)cc1OC	0%	20%	0%	-2%	-2%
C=CCOn1c(=O)c(-c2ccc(OC)c(OC)c2)[n+]([O-])c2ccccc21	7%	8.9µM*	56µM*	0%	1%
N#Cc1c(NC(=O)c2ccc(-c3ccccc3[N+](=O)[O-])o2)sc2c1CCCC2	2%	-5%[0.0925 µM]	-11%	-22%	-1%
CN(C)CCOC(c1ccc(Cl)cc1)c1ccccn1 (configuration not stated)	-2%	45µM*!	18%	19%	-3%
CCCNC(=O)c1ccccc1SCc1c(C)noc1C	-9%	25µM*	-11%	0%	-5%
Cc1ccccc1NC(=O)c1nc(S(C)(=O)=O)ncc1N(Cc1ccco1)Cc1ccco1	nt	nt	nt	-2%	nt
CCc1cccc(C)c1NC(=O)COC(=O)c1ccc(C2Nc3ccccc3S(=O)(=O)N2)cc1 (configuration not stated)	nt	nt	nt	-26%	nt
Cc1ccc(C)c(-c2csc(NC(=O)CN(C)CC(=O)Nc3ccccc3C(F)(F)F)n2)c1	nt	nt	nt	-2%	nt
CCN(CC)c1ccc(N=Cc2ccccc2[N+](=O)[O-])cc1	?	8.9µM*	50µM*	?	2%
FC(F)(F)c1ccc2c(c1)n(Cc1ccccc1)c1[n+]2CCCCC1	-12%	28µM*	-38%	?	-5%
COc1ccc(-c2nc(CS(=O)CC(=O)NC3CCCCC3)c(C)o2)cc1OC (configuration not stated)	-10%	?	-3%	nt	1%
CC1=Nn2c(nnc2-c2cc(-c3ccccc3)n[nH]2)SC1	-2%	14µM*	-1%	2%	7%
Cc1ccc(-c2csc(NC(=O)Cc3ccc(F)cc3)n2)o1	?	10µM*	13µM*	?	0%
Cc1ccc(C(C(=O)NC(C)(C)C)N(CC2CCCO2)C(=O)Cn2nnc(-c3ccc(C)o3)n2)cc1 (configuration not stated)	12%	45µM*	56µM*	-25%	0%
O=C(CSc1nc2ccccc2n1Cc1ccccc1)N/N=C/c1ccco1	-7%	1%[59 µM]	?	0%	-1%
